From PubChem
An excerpt weighted towards active compounds, which were near 5.1% of everything screened.
NPSR antag = blocks cAMP signaling of the human neuropeptide S receptor; 220,000 compounds, 1% hits; AID 1461; CHO-NPSR cells, cAMP TR-FRET, antagonist mode; Potency, µM (series often up to 38.3 µM), for inactives: top-dose activity change, negative = inhibition, hits mostly inhibitors; also: potency is read from the fitted curve at half-maximal effect; nearly all actives have a fitted effect of over 50% in size
Tau ThT inhib = tau fibrillization inhibition (ThT binding); recombinant tau K18 P301L, heparin-induced fibrillization, ThT fluorescence; 270,000 compounds, 2.1% hits; Potency, µM (highest dose often 57.4 µM), for the others: at the highest dose activity, negative = inhibition, actives largely listed as inhibitors; also: potency is read from the fitted curve at half-maximal effect; nearly all actives have a fitted effect of over 55% in size
Target sequence (P10636 561-689 P618L limits assumed): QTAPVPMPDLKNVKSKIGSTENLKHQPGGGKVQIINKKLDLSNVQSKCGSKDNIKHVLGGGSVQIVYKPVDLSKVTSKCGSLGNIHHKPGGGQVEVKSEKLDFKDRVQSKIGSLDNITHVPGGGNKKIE
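Fibril formation assay: tau K18 P301L at 15 uM with trace Alexa 594 label, heparin inducer 20 uM, pH 7 sodium acetate buffer, 37 C for 6 hr; endpoint ThT signal.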
Tau fibril FP = tau fibrillization inhibition (FP); P10636; AID 1468; 280,000 compounds, 0.39% hits; Potency, µM (doses to about 57.7 µM), for the others: top-dose activity, negative = inhibition, usual class: inhibitors; K18 P301L tau heparin fibrillization, Alexa594 FP, 6 h; also: potency is read from the fitted curve at half-maximal effect; nearly all actives have a fitted effect of over 55% in size
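Quantitative HTS format: compounds meet 15 uM recombinant K18 P301L tau and Alexa 594-tau tracer in 100 mM sodium acetate pH 7; 20 uM heparin triggers fibrillization at 37 C over 6 hr; FP gives the signal.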
KDM4E inh = JMJD2E (human) inhibition. Potency, µM (series often up to 57.1 µM), for the others: at the top dose activity change, negative = inhibition, most hits filed as inhibitors. 230,000 compounds, 1.6% hits. B2RXH2. JMJD2E catalytic domain, FDH-coupled NADH fluorescence (FDH is formaldehyde dehydrogenase);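 also: potency is read from the fitted curve at half-maximal effect; 0% = wells with enzyme and -100% = buffer wells without enzyme; nearly all actives have a fitted effect of over 50% in size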
Target sequence (B2RXH2 1-337 limits assumed): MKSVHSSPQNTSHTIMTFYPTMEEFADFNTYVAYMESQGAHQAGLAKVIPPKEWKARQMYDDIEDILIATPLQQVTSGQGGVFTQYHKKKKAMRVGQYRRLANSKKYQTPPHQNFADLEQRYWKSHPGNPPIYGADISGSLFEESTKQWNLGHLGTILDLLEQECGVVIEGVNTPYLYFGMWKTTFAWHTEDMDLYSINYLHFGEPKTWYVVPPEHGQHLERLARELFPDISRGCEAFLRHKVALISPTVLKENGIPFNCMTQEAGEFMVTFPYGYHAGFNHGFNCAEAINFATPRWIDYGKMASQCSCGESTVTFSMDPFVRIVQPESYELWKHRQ
Tau fluor counter = counter-screen for tau fibril formation inhibitors | Potency, µM (highest dose often 57.7 µM), for the others: at the top dose activity change, negative = decrease | AID 1463 | tau K18 P301L Alexa594 fluorescence, heparin fibrillization | 280,000 compounds, 0.93% hits; also: potency is read from the fitted curve at half-maximal effect; nearly all actives have a fitted effect of over 55% in size
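Human tau K18 P301L (15 uM unlabeled, 0.24 uM Alexa 594-labeled) in 100 mM sodium acetate pH 7 with 20 uM heparin, 6 hr at 37 C. ThT 30 uM added, 1 hr ambient; Alexa 594 FP and total fluorescence read at 555/632 nm.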
PNC inhibitor = perinucleolar compartment assembly inhibition | PC3M PTB-GFP, PNC prevalence imaging, 16 h; stronger effect = lower value | activity change (PNC), negative = inhibition, % at 10 µM | 140,000 compounds, 3.1% hits | AID 2417;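 active = readout at or below -70, meaning at least 70% loss of cells showing the perinucleolar compartment, a nuclear body marking cancer cells; inconclusive = readout between -30 and a set limit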;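 also: plate controls were DMSO wells for no effect and camptothecin positive control wells for full effect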
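Compounds are pinned in duplicate onto adhered PC3M cells stably expressing GFP-tagged PTB and incubated 16 h at 37 C. Cells are then fixed, nuclei stained with Hoechst, and PNC-positive cells counted.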
An asterisk follows results filed as active; ! = not active in a repeat; [ ] = remark or other dose. Unless noted, calls follow the shape of the dose curve; as a rule, active = well fitted curve in the direction sought with a large enough effect; inconclusive = small, poorly fitted or top-dose-only effect, or another doubt; inactive = no such curve, though single readings can be large; an effect the other way counts as inactive or inconclusive. Unless noted, % is scaled to controls: 0 for no effect and ±100 for the full control effect.

Cc1cccc(N2C(=O)N(CC(=O)C(C)(C)C)c3ccccc3S2(=O)=O)c1C was read as Tau ThT inhib -0.5%, Tau fibril FP -0.5% and Tau fluor counter -13.9%.
For CC(C)c1nc2ccc(C(=O)NCCCN3CCN(c4cccc(Cl)c4)CC3)cc2o1 the results were Tau ThT inhib inconclusive, Tau fibril FP 4.0% and Tau fluor counter -10.0%.
`COC(=O)C1=C(C(=O)OC)[C@@H]2Nc3ccccc3[C@@]23C[C@@H](C(=O)OC)N(S(=O)(=O)c2ccc(C#N)cc2)C3=N1` gave Tau ThT inhib -1.5%[11.5 µM], Tau fibril FP -0.1%[11.6 µM], KDM4E inh 3.1%[11.4 µM] and Tau fluor counter -6.5%[11.6 µM].
For CNC(=O)c1ccc(-c2sc3nc(N4CCOCC4)c4c(c3c2N)CC(C)(C)OC4)o1 the results were NPSR antag 4.0%[46.1 µM], Tau ThT inhib inconclusive, Tau fibril FP 2.0%, KDM4E inh inconclusive, Tau fluor counter inconclusive and PNC inhibitor inconclusive.
Screening O=C(NCCc1ccccc1)c1cccnc1 returned NPSR antag 1.0%[46.1 µM], Tau ThT inhib -7.0%, Tau fibril FP 9.9%, KDM4E inh -0.5%, Tau fluor counter -1.5% and PNC inhibitor -2.9.
O=c1cc(-c2ccccc2O)oc2cc(O)ccc12 was read as Tau ThT inhib -6.5%, Tau fibril FP -15.5%, KDM4E inh -2.1% and Tau fluor counter -7.7%.
CN(C)c1ccc(-c2nc(N3CCNCC3)c3ccccc3n2)cc1 was read as Tau ThT inhib 14.1µM*, Tau fibril FP 1.1%, KDM4E inh inconclusive and Tau fluor counter inconclusive.
`COc1ccc(OC)c(NC(=O)COC(=O)Cc2ccc(-c3ccccc3)cc2)c1` gave NPSR antag -13.6%[46.1 µM], Tau ThT inhib -14.0%, Tau fibril FP 12.5%, KDM4E inh -7.8%, Tau fluor counter -29.2% and PNC inhibitor inconclusive.
`CC(=O)O[C@H](C(=O)O[C@@H]1C[C@@H](CCC[C@H]2O[C@H](C(=O)OC(C)C)CC[C@@H]2C)O[C@@H](CC#N)C1)c1ccccc1` gave Tau ThT inhib -4.4%, Tau fibril FP 9.1%, KDM4E inh 9.8% and Tau fluor counter -3.8%.
Screening CCc1ccc(NSc2ccccc2[N+](=O)[O-])cc1 returned NPSR antag -4.6%[46.1 µM], Tau ThT inhib inconclusive, Tau fibril FP 2.5%, KDM4E inh -6.0%, Tau fluor counter 14.1µM*[quencher] and PNC inhibitor 45.5.
`COc1ccc(/C=C/C(=O)c2c(O)c(OC)c3occc3c2OC)cc1` gave NPSR antag 27.4%, Tau ThT inhib 4.47µM*, Tau fibril FP 3.1%, KDM4E inh -18.0% and Tau fluor counter inconclusive.
CCOc1ccc(NC(=O)c2c(NCc3sccc3C)sc3c2CCCCC3)cc1 was read as Tau ThT inhib 14.1µM*, Tau fibril FP inconclusive and Tau fluor counter inconclusive.
For C=CCn1c(SCC(=O)NCc2ccco2)nc2sc3c(c2c1=O)CCCC3 the results were NPSR antag -3.1%[46.1 µM], Tau ThT inhib 7.2%, Tau fibril FP -5.8%, KDM4E inh 4.0%, Tau fluor counter -1.8% and PNC inhibitor inconclusive.
Screening COc1ccc(NC(=S)NCc2cccnc2)cc1 returned NPSR antag 20.0%, Tau ThT inhib -12.8%, Tau fibril FP -7.5%, KDM4E inh -12.4% and Tau fluor counter -12.5%.
`CC(=O)OCC#CCSc1nnc(-c2cccc(Br)c2)o1` gave Tau ThT inhib -22.3%, Tau fibril FP 4.9% and Tau fluor counter -18.0%.
CCN(CC)c1ccc2cc(-c3nc(-c4cccs4)no3)c(=O)oc2c1 was read as Tau ThT inhib inconclusive, Tau fibril FP -5.8% and Tau fluor counter -5.0%.
For CCCCC1=CC2=C(c3ccco3)C(=O)C(C)(OC(=O)c3ccc(OC)cc3)C(=O)C2=CN1CCc1c[nH]c2ccccc12 (stereo unspecified) the results were Tau ThT inhib 3.3%[11.5 µM], Tau fibril FP -1.8%[11.6 µM], KDM4E inh 6.4%[11.4 µM] and Tau fluor counter 1.7%[11.6 µM].
For COc1ccc(OCCSCc2nnc(NC(=O)Nc3ccc(Cl)cc3)s2)cc1 the results were NPSR antag 17.5%, Tau ThT inhib 0.6%, Tau fibril FP 28.2µM*, KDM4E inh 13.6%, Tau fluor counter -23.0% and PNC inhibitor -4.2.
Screening COc1ccc(OCC(=O)NC2CC(=O)N(c3ccc4c(c3)OCCO4)C2)cc1 (stereo unspecified) returned Tau ThT inhib 9.5%, Tau fibril FP -2.9% and Tau fluor counter 5.5%.
`COc1cccc2cc(S(=O)(=O)c3ccc(F)c(C)c3)c(=O)oc12` gave Tau ThT inhib 3.4%, Tau fibril FP -8.9% and Tau fluor counter -6.9%.
For COC(=O)[C@@H]1CC[C@H](C)[C@@H](c2ccc(C)cc2)N1C(=O)c1ccc(/C=N\O[C@@H](C)CN2CCCCc3nc(C)c(C)cc32)cc1 the results were Tau ThT inhib -5.4%[11.5 µM], Tau fibril FP -3.3%[11.6 µM] and Tau fluor counter -4.3%[11.6 µM].
`Cc1cccc(CSc2ccc3nnc(CCNS(=O)(=O)c4ccccc4)n3n2)c1` gave Tau ThT inhib -4.8%, Tau fibril FP 3.7% and Tau fluor counter -4.1%.
For O=C1OC(N2CCN(C/C=C/c3ccccc3)CC2)c2ccccc21 (stereo unspecified) the results were NPSR antag 11.9%[46.1 µM], Tau ThT inhib -2.3%, Tau fibril FP 1.7%, KDM4E inh -3.4%, Tau fluor counter -3.8% and PNC inhibitor -85.8*.
`CC1(C)C(=O)C2(CCCCC2)C(=O)OC1c1cccn1-c1ccc([N+](=O)[O-])cc1` (stereo unspecified) gave NPSR antag -9.8%, Tau ThT inhib -8.2%, Tau fibril FP 0.2%, KDM4E inh 2.4%, Tau fluor counter -10.1% and PNC inhibitor -87.3*.
For COc1ccc(S(=O)(=O)N(CC(=O)N2CCN(c3ccccc3)CC2)c2ccccc2)cc1 the results were NPSR antag inconclusive, Tau ThT inhib -10.0%, Tau fibril FP -1.4%, KDM4E inh 2.8%, Tau fluor counter -9.2% and PNC inhibitor -112.1*.
For COc1ccccc1N(O)C1CC(=O)N(c2ccc(Br)cc2)C1=O (stereo unspecified) the results were NPSR antag -3.7%[46.1 µM], Tau ThT inhib 14.1µM*, Tau fibril FP inconclusive, KDM4E inh -28.3%, Tau fluor counter inconclusive and PNC inhibitor inconclusive.
Screening COCCCN=C1NN=C(c2cc(C)n(Cc3ccco3)c2C)CS1 returned NPSR antag 35.1%, Tau ThT inhib inconclusive, Tau fibril FP -5.8%, KDM4E inh -0.6%, Tau fluor counter -19.9% and PNC inhibitor -108.4*.
O=C(O)c1ccc(COc2c(F)c(F)c(F)c(F)c2F)o1 was read as NPSR antag -2.2%[46.1 µM], Tau ThT inhib inconclusive, Tau fibril FP -10.8%, KDM4E inh 11.9%, Tau fluor counter -8.5% and PNC inhibitor -100.0*.
COC(=O)CCc1sc(Nc2ccc(OC)cc2)nc1-c1ccc(OC)cc1 was read as Tau ThT inhib inconclusive, Tau fibril FP 10.5% and Tau fluor counter 17.8µM*[quencher].
